PubChem BioAssay (NCI)
“And” between values parts separate entries of the source, which are not always exact repeats. Equal entries are not always repeated. Compounds without any hit were thinned out: in the full panel of roughly 83,000, 20% have a hit.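 Results are percent growth after 48 hours of single-concentration exposure. 100 means growth as in untreated cells, lower positive values show inhibition; negative values down to -100 show cell death.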 Values without a mark were called inactive. The source made the active and inactive calls. The calls were made as follows: active = growth percent below 10; inactive = the rest.

Tested on: MDA-MB-468 breast
Assay: NCI-60 one-dose screen, 48 h (100 = growth as untreated, 0 = no growth, -100 = all killed)
Details: 10 µM unless noted

SMILES | growth
O=C(Nc1nc2ccc(F)cc2s1)c1cc(-c2ccc(F)cc2)n2nc(-c3ccccc3)cc2n1 | 92%
CCOC(=O)C(N)Cc1cc(I)c(O)c(I)c1 (stereo not given) | 101% and 113%
O=C(c1ccc(F)cc1)C1CCN(CCn2c(=O)[nH]c3ccccc3c2=O)CC1 | 104%
CN1CCN(c2ccc3c(c2)nc(NNC(=O)c2ccncn2)c2cccn23)CC1 | 19.7%
Cc1ccc2nc3c(cc2c1)CSc1nnc(-c2ccc[nH]c2=S)n1N3 | 111%
Cc1cc(NS(=O)(=O)c2ccccc2)c(OS(=O)(=O)c2ccccc2)cc1C | 102%
N#C/C(=C\c1ccc2c(c1)OCO2)c1ccccc1 | 24.8%
O=C(Cn1cc(COc2ncnc3c2cnn3-c2ccccc2)nn1)Nc1ccccn1 | 97.7%
CS(=O)(=O)c1ccc(-n2nc(-c3ccc(Br)cc3)c3ccccc3c2=O)cc1 | 100%
COc1ccc(C2(Cl)c3ccccc3N(c3ccccc3)c3ccccc32)cc1 | -32.7% (active)
CC/C=C1/C(=O)C=C[C@@H]1C/C=C\CCCC(=O)O | 73.5%
N#Cc1c(-c2ccc(Cl)cc2)nc(NCCO)[nH]c1=O | 119%
CSc1ccc(SC2c3ccc(C)cc3Oc3nc(N)c(C#N)c(N)c32)cc1 (stereo not given) | -75.8% (active)
CC/C(=N\Nc1nc2ccccc2n1C)c1ccccn1 | -14.5% (active)
O=C1Nc2ccc(F)cc2/C1=C\C(=O)c1ccc(NS(=O)(=O)c2ccccc2)cc1 | 90.3%
CN1CCN(c2ccc3nc(/N=C/c4ccc5sc(-c6ccc([N+](=O)[O-])cc6)nc5c4)sc3c2)CC1 | 109%
Cc1cccc(NC(=O)Cn2cc(CN3CCN(c4ccnc5cc(Cl)ccc45)CC3)nn2)c1 | 90.2%
Cn1cc(-c2nnc(N)nc2-c2c[nH]c3ccc(F)cc23)c2cc(F)ccc21 | -15.1% (active)
COc1ccc(/C(C#N)=C/c2cccc(OC)c2OC)cc1 | -19.3% (active)
CCCCCN(CCCCC)CCCNc1c2c(nc3ccc(Cl)cc13)CCCC2 | 8.01% (active)
N#C/C(=C/N1C(=O)/C(=C/c2ccc([N+](=O)[O-])cc2)SC1=S)c1nc2ccccc2s1 | 84%
O=C(c1ccc(Cl)cc1)C1C(c2ccccc2)C1[N+](=O)[O-] (stereo not given) | 111%
CC1(C)N=C(N)N=C(N)N1c1cccc(OCCOc2cccc([N+](=O)[O-])c2)c1 | 25.1%
COc1ccc2cc(-c3nc4ccc(C)cn4c3NCc3ccco3)c(=O)[nH]c2c1 | 67.1%
CCCSc1nc(N)nc2nc[nH]c12 | 113%
